This note sets out measurements from PubChem BioAssay (NCATS).

Structures are written as SMILES. Results filed as inconclusive are left out. Values without a mark were called inactive. Calls of active or inactive are those of the source. Calls follow the shape of the dose curve; as a rule, active = well fitted inhibition curve with a large enough effect; inconclusive = small, poorly fitted or top-dose-only effect; inactive = flat fitted curve, though single readings scatter. Where a SMILES comes first, the peptide text is derived from it. Bridges are numbered along the chain shown (N, C = ends). [ ]: non-standard residue; d: D form. The star is where a group is joined. ξ: configuration not given here. d(aThr) = C[C@@H](O)[C@@H](N)C(=O)O; ξThr(3R) = C[C@@H](O)C(N)C(=O)O; X3 = CC[C@@H](C)CCCCC(=O)*; dDab = NCC[C@@H](N)C(=O)O

Experiment [1] has as its system astro (control astrocytes). In words: Drug repurposing screens with cells derived from glioblastoma tumor samples (AID 1345199). Also: nearly all actives have a fitted effect of over 40% in size. The settings on record: viability, ATP luminescence, 48 h; series mostly up to 45.9 µM. In short, it runs like this: (§1)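 Primary testing used CD133+ neurospheres from four GBM patients, seven concentrations, 48 h exposure and ATP-based viability; confirmation added three slower-growing patient lines.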

Assay in experiment [2]: as above
The conditions noted are these: GBM patient neurospheres viability, ATP luminescence, 48 h. In short, it runs like this:
as §1

[3] abbreviates: at 45.9 µM (top of the series), tumour line B.
The mark [4] stands for this setting: at 46.1 µM (top of the series), tumour line C.
[5] abbreviates: at 45.9 µM (top of the series), tumour line D.
% is scaled to controls: 0 for no effect and ±100 for the full control effect; potency is read from the fitted curve at half-maximal effect.

On to `Cc1cc(-c2ccc(N=Nc3ccc4c(S(=O)(=O)O)cc(S(=O)(=O)O)c(N)c4c3O)c(C)c2)ccc1N=Nc1ccc2c(S(=O)(=O)O)cc(S(=O)(=O)O)c(N)c2c1O`, for which the Potency in experiment [1] was 17.8 µM (active).
`N=C(N)n1cccn1`: in experiment [2] (setting [3]), the activity, negative = cell killing is -2.75%. Also, the Potency result in experiment [1] is “inactive”.
Consider `C=C[C@]1(C)C[C@@H](OC(=O)CSCCN(CC)CC)[C@]2(C)[C@H](C)CC[C@]3(CCC(=O)[C@H]32)[C@@H](C)[C@@H]1O`, for which the activity, negative = cell killing in experiment [2] (setting [3]) was -23.5%. For the same compound, the Potency in experiment [2] (tumour line A) was 7.94 µM (active). Besides, the Potency entry in experiment [1] is “inactive”.
In the case of `Cc1cccc(C)c1NC(=O)C1CCCCN1C` (stereo unspecified), the activity, negative = cell killing is -7.34% in experiment [2] (setting [3]) and 2.03% in experiment [2] (setting [4]). Moreover, the Potency result in experiment [1] was “inactive”.
Regarding `O=C(O[C@H]1CN2CCC1CC2)N1CCc2ccccc2[C@@H]1c1ccccc1`, the Potency entry in experiment [1] is “inactive”.
The same measure, in the same setting: the value for `CN(C)C(=O)CCSC(SCCC(=O)O)c1cccc(/C=C/c2ccc3ccc(Cl)cc3n2)c1` (stereo unspecified) was 17.8 µM (active).
On to `C=Cc1ccc(S(=O)(=O)O)cc1`, for which the activity, negative = cell killing in experiment [2] (setting [3]) was -6.14%; in experiment [2] (setting [5]), -2.96%. Besides, in experiment [1], the Potency entry is “inactive”.
Consider `CC[C@@H](C)CCCCC(=O)N[C@H](CCN)C(=O)N[C@@H](C(=O)N[C@H](CCN)C(=O)N[C@@H]1CCNC(=O)C([C@@H](C)O)NC(=O)[C@@H](CCN)NC(=O)[C@@H](CCN)NC(=O)[C@@H](CC(C)C)NC(=O)[C@@H](Cc2ccccc2)NC(=O)[C@@H](CCN)NC1=O)[C@@H](C)O` (stereo partly drawn) (X3-[dDab][d(aThr)][dDab][dDab][dDab][dF][dL][dDab][dDab][ξThr(3R)]; lactam 4-C), for which the values for the activity, negative = cell killing in experiment [2] (setting [5]) and in experiment [2] (setting [4]) were -10.3% and 4.35%, respectively. In addition, the Potency entry in experiment [1] is “inactive”.
With `C=C1[C@@H]2CC[C@@H](C2)C1(C)C`, the activity, negative = cell killing in experiment [2] (setting [3]) was -1.58%; in experiment [2] (setting [5]), -22%. In experiment [1], the Potency entry was “inactive”.
Take `CCN(CC)CCCC(C)Nc1cc(/C=C/c2ccccc2Cl)nc2cc(Cl)ccc12` (stereo unspecified): the Potency result in experiment [1] was “inactive”.
